Assay outcomes as filed in PubChem BioAssay.
Most compounds without a hit are left out; they make up all but 6.2% or so of the library.
Lassa entry inh: blocks Lassa virus binding to or entry into cells; Lassa virus pseudotype entry inhibition, cell reporter; Potency, µM (series often up to 37.9 µM), inactives show top-dose activity change, negative = inhibition, usual class: inhibitors; actives 1.2% (n = 300,000); AID 540256; calls by dose curve; tested in HEK293 cells; also: potency is read from the fitted curve at half-maximal effect; nearly all actives have a fitted effect of over 50% in size
Marburg entry inh: Marburg virus entry inhibition; Marburg virus pseudotyped entry inhibition, cell reporter; AID 540276; actives 1.8% (n = 300,000); Potency, µM (highest dose often 37.8 µM), for inactives: top-dose activity change, negative = inhibition, hits mostly inhibitors; calls by dose curve; tested in HEK293 cells; also: potency is read from the fitted curve at half-maximal effect
FMDV inh: foot and mouth disease virus antiviral activity. FMDV antiviral cell-based qHTS. Potency, µM (top dose mostly 57.9 µM), inactives show at the highest dose activity change, negative = inhibition, hits mostly inhibitors. actives 1.2% (n = 410,000). AID 1159524; calls by dose curve; tested in HEK293T cells; also: read-out not given here; potency is read from the fitted curve at half-maximal effect; nearly all actives have a fitted effect of over 45% in size
HCMV antiviral: human cytomegalovirus inhibition. HFF cells, HCMV-luciferase reporter, 72 h; stronger effect = lower value. AID 1259415. actives 4.5% (n = 410,000). activity change, negative = inhibition, % at 57.5 µM; in the data active = activity change below about -60%; inconclusive = no clear call, values can overlap the other calls; inactive = above about -39%
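Human foreskin fibroblasts infected with luciferase-reporter HCMV at MOI 1 PFU/cell, compounds at two doses. Luciferase measured 72 h post infection; normalized to buffer-only basal and Salinomycin (10uM) controls.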
Starred values were filed as active, the others as inactive; u = inconclusive; x = no result shown; [ ] = dose if it differs, or a comment. % is scaled to controls: 0 for no effect and ±100 for the full control effect.

SMILES | Lassa entry inh | Marburg entry inh | FMDV inh | HCMV antiviral
CS(=O)(=O)Nc1cccc(NC(=O)C2Cc3c(-c4cccc(F)c4)ccnc3O2)c1 (stereo not given) | x | x | -0.7% | -77.9*
COc1ccc2[nH]c(C(=O)c3ccccc3)cc2c1 | x | x | 49.9% | x
O=c1cc(N2CCCCC2)c(-c2ccccc2)nn1Cc1ccccc1Cl | u | u | 39.8µM* | -18.0
COc1cccc2sc(N(Cc3cccnc3)C(=O)C3COc4ccccc4O3)nc12 (stereo not given) | -12.3%[46.1 µM] | x | -20.4% | 0.0
OCCNCCCOc1cccc(Cl)c1Cl | x | x | -10.3% | x
O=C(NCc1ccco1)c1cc2nc(C3CC3)cc(C(F)(F)F)n2n1 | 3.55µM* | 1.1%[46.1 µM] | 7.7% | 10.0
CN1C2CCC1/C(=C/c1ccccn1)C(=O)/C2=C\c1ccccn1 | 2.31µM* | 1.26µM* | 3.98µM* | -101.4*
O=C(O)CCCCCN1C(=O)/C(=C/c2cn(-c3ccccc3)nc2-c2cccs2)SC1=S | -22.0%[46.1 µM] | -29.3%[46.1 µM] | -26.3% | -19.4
CCOC(=O)C1=C(C)OC(N)=C(C#N)[C@H]1c1cc2ccccc2nc1N1CCCCC1 | x | 0.9% | x | x
CN1C(=O)[C@@]2(O[C@H]3[C@H]4C=C[C@@H]([C@H]5C(=O)N(Cc6ccccc6)C(=O)[C@@H]45)N3C3=C2C(=O)CC3)c2ccccc21 | x | x | x | 96.6
COCc1c(C(=O)N2CCN(c3ccccc3O)CC2)cnn1-c1nccc(-c2cccs2)n1 | x | x | -17.4% | x
CCn1c(=O)cc(SCC(=O)Nc2cccc(SC)c2)c2ccccc21 | u | -14.5% | 20µM* | -32.4
CCOc1ccc2nc(NC(=O)c3cnccn3)sc2c1 | 0.9% | u | 16.5% | 10.0
Cc1ccc(C(=O)NCCn2c(C)cc3ccccc32)cc1C | u | u | -6.9% | -69.2*
C=CC[C@]12CC=CC(=O)[C@@]1(O)O[C@H](c1ccc(OC)c(OC)c1)[C@H]2C | x | x | 20µM* | -8.9
COc1ccc2[nH]c(-c3ccc(C)cc3)cc(=O)c2c1 | 4.11µM* | u | -33.8% | x
C#CC[N+](C)(C)CC#Cc1ccc(Cl)cc1 | -14.4% | -3.2%[46.1 µM] | -1.9% | -93.9*
CCn1c2c(c(=O)n3ncc(C(=O)Nc4cc(Cl)ccc4OC)c13)CN(Cc1ccc(OC)cc1)CC2 | -8.8%[46.1 µM] | x | 1.7% | -11.0
COc1ccc(N2CCN(C(=O)C(CC(C)C)NS(=O)(=O)c3ccc4nc(C)sc4c3)CC2)cc1 (stereo not given) | -13.1%[46.1 µM] | -4.2%[46.1 µM] | 5.0% | -12.6
CCOc1ccc(C2C(C(=O)c3ccc(C)o3)=C(O)C(=O)N2Cc2cccnc2)cc1 (stereo not given) | x | x | 2.8% | u
Cc1ccc2c(c1)N(C(=O)CCC(=O)NCc1ccccc1Cl)CC(C)O2 (stereo not given) | 0.5%[46.1 µM] | u | -2.5% | -15.3
COc1ccccc1NS(=O)(=O)c1cccc(C(=O)N/N=C/c2ccc3c(c2)OCCO3)c1 | 10.2% | 0.1% | 11.3% | -63.4*
CCCCNC(=S)N1CCn2cccc2C1c1ccc(F)cc1 (stereo not given) | 12.6µM* | 6.31µM* | -14.7% | 94.5
CCCc1cc(=O)oc2c(C)c(O[C@@H]3O[C@H](CO)[C@@H](O)[C@H](O)[C@H]3O)ccc12 | -19.3% | -22.1% | -12.2% | -66.0*
CCN1CCC(N[C@H]2C[C@@H](C(=O)NC)N(Cc3cccc4ccccc34)C2)CC1 | x | x | 5.7% | x
SMILES | Lassa entry inh | Marburg entry inh | FMDV inh | HCMV antiviral
CC(CNC(=O)CCCn1c(=O)c2cccn2c2ccc(F)cc21)c1ccccc1 (stereo not given) | -16.2%[46.1 µM] | x | 7.6% | -13.9
CC(/C=C1\SC(=O)N(CCCC(=O)O)C1=O)=C\c1ccccc1 | 0.794µM* | 0.501µM* | 0.891µM* | -88.6*
COc1ccc(COC(=O)NNC(=O)c2ccccc2Cl)cc1 | 3.98µM* | 0.8% | -11.2% | 18.6
CCOC(=O)[C@]12Cc3c(cc(OC)c(OC)c3OC)[C@H]1N(C1CCCCC1)C(=O)c1cc(OC)ccc12 | x | x | 12.6µM* | -99.3*
Cc1cccc(-n2c(/C=C/c3c(C)[nH]c4ccccc34)nc3ccccc3c2=O)c1 | 3.0%[46.1 µM] | x | -20.4% | 6.7
O=C(Nc1ccc(-c2nc3ccccc3o2)cc1)c1cc(-n2cnnc2)ccc1Cl | u | u | -28.2% | -96.6*
O=C(C=Cc1ccccc1O)c1ccccc1O | -13.6%[46.1 µM] | u | u | 20.3
O=c1[nH]c(Nc2ccc3c(c2)OCCO3)nnc1Cc1ccccc1 | -17.6% | 21.8%[46.1 µM] | -6.4% | -73.2*
CN(CC(=O)NCCc1ccc(S(N)(=O)=O)cc1)Cc1c(F)cccc1Cl | x | 0.2%[46.1 µM] | -4.2% | 2.1
Cc1ccc(NC(=O)Nc2ccnc(-c3cccnc3)n2)cc1 | u | u | -20.0% | -87.5*
O=C(NCc1ccccn1)c1ccccc1OCc1ccccc1Cl | x | x | -4.1% | -66.2*
Cc1ccccc1OCC(=O)Nc1ccc(N2CCN(C(=O)c3ccco3)CC2)cc1 | u | u | 28.2µM* | -72.8*
CC1Cc2ccccc2N1S(=O)(=O)c1cccc(C(=O)NCCCO)c1 (stereo not given) | -17.9% | -6.2% | -15.3% | 20.4
Cc1ccc2oc(C(Cl)(Cl)Cl)cc(=O)c2c1 | -26.6% | 11.6µM* | x | -89.3*
COc1ccc(F)cc1CSc1nnnn1-c1ccc(O)cc1 | u | u | 26.1% | -61.7*
CC(=O)c1ccccc1C(=O)NCC1Cc2cccc(-c3cccnc3)c2O1 (stereo not given) | x | x | -0.4% | x
Cc1ccc(SCC(=O)Nc2ccccc2C(=O)N2CCOCC2)cc1 | -3.3% | u | -15.3% | -70.9*
CN1N=C(C(=O)N2CCOc3ccc(CN4CCCC(C(=O)c5cccnc5)C4)cc3C2)CCC1=O (stereo not given) | x | x | 1.1% | x
C=CS(=O)(=O)N(C(=C)C(=O)OC)S(C)(=O)=O | x | x | x | -80.7*
CCN(CC(=O)Nc1cc(Cl)ccc1C)C(=O)C1CCN(c2ncnc3sc(C)c(C)c23)CC1 | x | x | 17.8µM* | 0.0
COc1ccc(NC(=O)c2c(NCc3cccc(OC)c3)sc3c2CCC3)cc1 | 16.4%[46.1 µM] | x | -7.3% | 42.1
Cc1ccc(-n2ncc(C(=O)N3CCN(C4CCCCC4)CC3)c2C2CCN(C(=O)OC(C)(C)C)CC2)cc1 | u | x | -23.3% | 6.4
CCCn1c(CC)nc([N+](=O)[O-])c1Sc1ccc(F)cc1 | -2.0% | -2.0% | 17.8µM* | -39.8
CC(=O)c1ccc(NC(=O)c2ccc3c(c2)N(Cc2cccc(Cl)c2)C(=O)c2ccccc2S3(=O)=O)cc1 | 5.5%[46.1 µM] | u | 11.6% | 24.5
CCOc1ccc(-n2c(=O)c3c(C)c(C(=O)N(C)C)sc3n(Cc3cc(C)ccc3C)c2=O)cc1 | 6.1%[46.1 µM] | x | -4.3% | 42.1
COc1cccc2cc(C(=O)N3CCc4ccccc43)c(=O)oc12 | -2.8% | 2.8%[46.1 µM] | 8.2% | -71.4*
COc1ccc(Cn2c(SCc3ccc(C)cc3)nc3cc(OC)c(OC)cc3c2=N)cc1Cl | 10µM* | 2.82µM* | 35.5µM* | -99.5*
CC(C)c1nnc(NC(=O)CC(=O)Nc2ccccc2C(=O)O)s1 | 6.31µM* | u | -34.4% | -27.7
O=C(Nc1ccc2nn(-c3ccccc3)nc2c1)c1ccc2c(c1)OCCO2 | u | -19.7%[46.1 µM] | 25.1µM* | u
